# Compounds with a hit are over-represented: about 18% of the library has one in this group of screens.
# DT40 TDP1 no CPT: qHTS for Inhibitors of human tyrosyl-DNA phosphodiesterase 1 (TDP1): qHTS in cells in absence of CPT; Potency, µM (highest dose often 46.2 µM), actives largely listed as inhibitors; DT40 Tdp1-/- hTDP1 cells, no CPT, ATP luminescence, 48 h; actives 15% (n = 420,000); note: nearly all actives have a fitted effect of over 55% in size
#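 No-CPT arm: Tdp1-/-;hTDP1 DT40 cells (400/well) plus compounds, incubated ≥48 hr at 37 °C. Readout CellTiter-Glo luminescence.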
# IL-1B inflam inh: inhibitors of inflammasome signaling (IL-1 beta secretion); THP-1 LPS/ATP IL-1B secretion, AlphaLISA, 16 h; hits give low values; activity change, % at 57.5 µM; AID 743279; actives 4.7% (n = 360,000); in the data active = activity change below about -50%; inconclusive = mostly about -30% to -49%
#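 THP-1 cells pretreated 1 hr with compounds (up to 57.5 uM final), then stimulated with LPS (250 ng/mL final) plus ATP (1.25 mM final); secreted IL-1B measured by AlphaLISA after 16 hr, decreased signal indicating inhibition.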
# TDP1 inh: TDP1 (human) enzyme inhibition. recombinant TDP1, AlphaScreen DNA substrate cleavage. Potency, µM (top dose mostly 130 µM), usual class: inhibitors. actives 0.28% (n = 350,000); note: nearly all actives have a fitted effect of over 40% in size
# Target sequence (Q9NUW8 whole entry, looked up): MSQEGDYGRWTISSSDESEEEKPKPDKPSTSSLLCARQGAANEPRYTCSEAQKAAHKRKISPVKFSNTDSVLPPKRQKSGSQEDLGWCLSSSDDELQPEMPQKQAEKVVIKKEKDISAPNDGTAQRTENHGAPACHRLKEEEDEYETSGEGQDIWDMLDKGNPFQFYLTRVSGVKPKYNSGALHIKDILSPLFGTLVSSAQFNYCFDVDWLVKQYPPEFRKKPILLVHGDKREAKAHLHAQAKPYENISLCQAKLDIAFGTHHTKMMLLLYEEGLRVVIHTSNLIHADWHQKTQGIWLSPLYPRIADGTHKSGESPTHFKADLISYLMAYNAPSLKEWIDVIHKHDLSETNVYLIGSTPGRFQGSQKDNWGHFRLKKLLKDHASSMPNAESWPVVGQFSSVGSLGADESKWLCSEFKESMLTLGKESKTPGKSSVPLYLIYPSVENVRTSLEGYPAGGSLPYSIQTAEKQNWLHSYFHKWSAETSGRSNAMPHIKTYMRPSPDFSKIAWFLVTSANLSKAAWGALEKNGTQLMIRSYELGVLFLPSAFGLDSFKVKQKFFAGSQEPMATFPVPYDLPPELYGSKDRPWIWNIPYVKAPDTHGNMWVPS
#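 Signal: AlphaScreen proximity between streptavidin donor and anti-FITC acceptor beads on intact substrate. Reaction: Tdp1 1 nM, substrate 15 nM final, 5 min RT after 15 min compound preincubation.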
# CtBP-E1A inh: CtBP/E1A binding inhibition | AlphaScreen GST-E1A/His-CtBP binding, 1536-well; hits give low values | activity change, % (concentration not given with the values) | actives 0.49% (n = 340,000) | AID 651724; in the data active = activity change below about -65%; inconclusive = mostly about -30% to -63%
#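 Protein mix (5X: 125 nM each GST-E1A, His-CtBP) was incubated with pinned compound 2 h at 37 deg C in dark, in 50 mM Tris pH 8.0 buffer with 300 mM NaCl. Glutathione donor and nickel acceptor beads followed; AlphaScreen signal read after 1 h.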
# TDP1 cell CPT: growth inhibition of DT40 Tdp1-/-;hTDP1 cells with camptothecin (screen for TDP1 inhibitors); chicken DT40 Tdp1-/-;hTDP1 cells + 20 nM CPT, ATP luminescence, 48 h; Potency, µM (doses to about 46.2 µM), hits mostly inhibitors; actives 12% (n = 420,000); note: nearly all actives have a fitted effect of over 55% in size
#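 Cell growth measured by CellTiter-Glo luminescence after a minimum 48 h, 37 C compound exposure with 20 nM CPT in Tdp1-knockout DT40 cells stably expressing hTDP1, seeded 400/well; qHTS titration format.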
# Six1-Eya2 inh: Six1/Eya2 interaction inhibition | AlphaScreen GST-Six1/His-Eya2 binding, biochemical; hits give low values | Q15475+O00167 | activity change, % (no concentration beside the values) | actives 0.56% (n = 360,000); in the data active = activity change below about -65%; inconclusive = mostly about -30% to -63%
#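 Six1/Eya2 binding was read as AlphaScreen signal after compounds were pinned into GST-Six1 plus His-tagged Eya2 (5X stock 250/500 nM) in pH 8.0 Tris/NaCl/TCEP buffer, beads added, then incubated 1 h, 37 C, dark.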
# A number is an active result; - = inactive; ? = inconclusive; . = no result given; [ ] = dose if it differs, or a comment. Unless noted, calls come from the whole dose curve; as a rule, active = well fitted curve in the direction sought with a large enough effect; inconclusive = small, poorly fitted or top-dose-only effect, or another doubt; inactive = no such curve, though single readings can be large; an effect the other way counts as inactive or inconclusive.
SMILES,DT40 TDP1 no CPT,IL-1B inflam inh,TDP1 inh,CtBP-E1A inh,TDP1 cell CPT,Six1-Eya2 inh
CSc1ccccc1OCc1cc(C(=O)N2CCN(c3ccccc3)CC2C)no1 (centres undefined),?,-,-,-,?,-
CCc1ccccc1NC(=O)c1cnn2c(C(F)(F)F)cc(-c3ccc(OC)c(OC)c3)nc12,.,.,-,.,.,.
Cc1cc(/C=C2\SC(=S)NC2=O)c(C)n1-c1ccc(O)cc1,-,-,-,-,-,-
COc1ccccc1NS(=O)(=O)c1ccc2nc(CCl)[nH]c2c1,?,-,-,-,?,-
COc1cc(/C=C/c2ccc3c(Br)cc(Br)c(O)c3n2)ccc1O,5.2µM,-,-,.,3.3µM,-
Cc1ccc(S(=O)(=O)Nc2cccc3ncccc23)cc1,-,-,.,-,?,-
N#Cc1cc(C#N)c(SCC(=O)NCC2CCCO2)nc1N (centres undefined),-,-,-[0.0935 µM],-,-,-
Cc1cc(=O)oc(C)c1C(=O)N1CCN(C(c2ccccc2)c2ccccc2)CC1,29µM,-,-,-,21µM,-
CCOC(=O)C1(CCCc2ccccc2)CCN(Cc2nccn2CC)CC1,?,-55,.,-,?,-
CCN(CC)CCCN(C(=O)c1ccc(F)cc1)c1nc(-c2ccc(OC)cc2)cs1,10.3µM,-93.4,.,-,13µM,-
CCN(Cc1ccccc1)C(=O)c1ccc2c(=O)n3c(nc2c1)CCC3,?,-,-[0.505 µM],-,-,-
COc1ccc(C)cc1Nc1ncnc2c1c(-c1ccccc1)cn2-c1ccc(C)cc1,-,.,-,.,-,.
Cc1ccc(NS(=O)(=O)c2ccc3c(c2)CC(=O)N3)c(C)c1,-,?,.,-,-,-
CCOc1ccc2nc(NC(=O)CS(=O)(=O)c3ccccc3)sc2c1,?,-,-,-,-,-
OCCN(CCO)c1ccc(/C=C/c2ccnc3ccccc23)cc1,14µM,.,.,.,8.9µM,.
COc1ccc(C(=O)N=c2sc3c(C)ccc(OC)c3n2C)cc1OC,5.8µM,-,.,.,5.2µM,-
CN(C)C(=S)N=c1ssc(=S)n1Cc1ccccc1,3.7µM,-,.,-,2.6µM,-
c1ccc(OCCNc2nc(NCC3CC3)nc3ccsc23)cc1,4.61µM,?,.,-,4.61µM,-
CN(C(=O)COC(=O)c1ccc2ccccc2n1)C1CCS(=O)(=O)C1 (centres undefined),-,-,-,-,-,-
O=C(Nc1ccccc1)C12CC3CC(C1)CC(n1cnc([N+](=O)[O-])n1)(C3)C2,-,-,-,-,-,-
CC1CCCC(NC(=O)C2CCN(S(=O)(=O)N3CCCCCC3)CC2)C1C (centres undefined),23µM,-,-,-,?,-
C=CCOc1c(Br)cc(/C=C2\SC(=Nc3ccccc3)NC2=O)cc1OC,21µM,-,-,.,?,-
NS(=O)(=O)c1cc2c(cc1Cl)NC(CC1CCCC1)NS2(=O)=O (centres undefined),-,-,.,.,-,-
CCOC(=O)c1ccccc1NC(=O)COC(=O)CCC1CCCC1,-,-,50µM,-,-,-
CC1(Oc2cnc(Cl)c3ccccc23)CCN(Cc2ccc(-c3ccccn3)cc2)C1 (centres undefined),?,-,.,-,?,-
SMILES,DT40 TDP1 no CPT,IL-1B inflam inh,TDP1 inh,CtBP-E1A inh,TDP1 cell CPT,Six1-Eya2 inh
CC(C)N=C1SCC(C)(/C=N/O)S1 (centres undefined),-,-,-,-,-,-
O=C1c2ccccc2S(=O)(=O)c2cc(N3CCN(c4ccccc4)CC3)ccc21,16µM,-,.,-,?,-
CCN(Cc1ccccc1)c1ccc(/C=C/c2nccc3ccccc23)cc1,?,.,.,.,13µM,.
Cc1onc(-c2c(Cl)cccc2Cl)c1C(=O)N=S(C)(=O)c1ccccc1 (centres undefined),-,.,-,-,-,-
Cc1ccc(C)c(N(CC(=O)N2CCc3ccccc3C2)S(C)(=O)=O)c1,-,-,.,.,-,-
CSC(=Nc1ccccc1)N=C(SCc1ccccc1)N(C)C,1.3µM,-104,.,-,1.2µM,-
CC(=O)c1ccc(N=Nc2ccc(N(C)C)cc2)cc1,-,?,-,-,-,?
Cc1cccc(NC(=O)c2cc(-c3cc(C)cc(C)c3O)n[nH]2)c1,?,-54,.,-,?,-
O=C(OCC(=O)N1CCN(S(=O)(=O)c2ccc(Cl)cc2)CC1)C1CCC1,-,-,-,-,-,-
CC1(C)CC2CC(C)(CN2S(=O)(=O)c2ccc(N)cc2)C1 (centres undefined),?,-,-,-,?,-
O=C(Cn1c(=O)oc2cc(S(=O)(=O)N3CCCC3)ccc21)N1CCN(c2ccccc2)CC1,?,-,-,-,?,-
CNC(=O)/C(C#N)=C1/SC(Cc2ccc(F)cc2)C(=O)N1c1ccccc1 (centres undefined),-,-,-,-,-,-
COc1cc2c(cc1NC(=O)COC(=O)C1CC(=O)N(Cc3ccco3)C1)oc1ccccc12 (centres undefined),-,-56,-,-,-,-
CC1CN(c2ccc(Oc3ccccc3)cc2)c2nc3c(c(=O)[nH]c(=O)n3C)n2C1 (centres undefined),25.9µM,-,-,-,18.4µM,-
CC1CCN(c2nc(-c3ccccc3O)nc3ccccc23)CC1,?,-,-,-,?,-
CC(=O)c1cccc(Nc2nc(-c3ccccc3)nc3ccccc23)c1,?,-,.,-,?,-
COc1ccc(S(=O)(=O)c2c(Nc3ccc(F)cc3)sc(C(=O)c3ccc(C)cc3C)c2N)cc1,?,.,-,.,?,.
O=C(NC(c1ccc(Cl)cc1)c1cnccn1)C1CCN(Cc2ccc(Oc3ccccc3)cc2)CC1 (centres undefined),16.4µM,.,.,-,14.6µM,-
CCOc1ccccc1NC(=O)CSc1cc(=O)n(CC)c2ccccc12,?,.,-,.,?,.
CCOc1ccc(NC(=O)CCC(=O)c2ccc(-c3ccccc3)cc2)cc1,-,-,-,-,-,-
COc1ccc2cc(C(=O)C3CCCN(C(=O)/C=C/c4ccccn4)C3)ccc2c1 (centres undefined),21µM,-,-,-,?,-
CC1(C)Cc2c(ccc3ccccc23)C2=C(C(=O)N3CCCC3)C(=O)C(=O)N21,8.2µM,-,-,-,8.2µM,-
COc1ccc(/C=C/C(=O)OCC(=O)c2ccccc2F)cc1,?,-,-,-,-,-
